Laboratory results published in PubChem BioAssay (NCI).
Compounds without any hit were thinned out: in the full panel of roughly 83,000, 20% have a hit.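 Percent growth is the endpoint: 0 to 100 indicates growth inhibition (40 means 60% inhibition), 0 means no net growth, and negative values indicate cell death.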 Values without a mark were called inactive. Activity calls are given as the source filed them. How the source made its calls: active means growth percent below 10; inactive means the rest.

What follows are molecules tested on HL-60(TB) leukemia (assay: NCI-60 one-dose screen, 48 h (100 = growth as untreated, 0 = no growth, -100 = all killed)). Settings: 10 µM unless noted.

| Structure (SMILES) | growth |
| --- | --- |
| Cl.Fc1c[c-]c(-c2ccccn2)c(F)c1.[Pt].c1ccc([PH+](CC[PH+](c2ccccc2)c2ccccc2)c2ccccc2)cc1 | -29.2% (active) |
| O=[N+]([O-])CC(O)c1ccccc1 (stereo not given) | 99.4% |
| COC(=O)c1nc(=S)[nH]c(C(=O)OC)c1C(=O)c1ccccc1 | 116% |
| CC(CCc1ccccc1)NC(=O)c1n[nH]c(=O)c2ccccc12 (stereo not given) | 88.3% |
| COc1ccc(-c2cc(-c3nnc(SCC(=O)Nc4ccc(C(C)=O)cc4)n3-c3ccccc3)c3ccccc3n2)cc1OC | 100% |
| CCOC(=O)CC[C@H](NC(=O)c1ccc(N(C)Cc2cnc3nc(N)nc(N)c3n2)c2ccccc12)C(=O)OCC | 20.7% |
| Nc1ncn([C@@H]2O[C@H](CO)[C@@H](O)[C@H]2O)c(=O)n1 | -2.84% (active) |
| O=C(O)c1ccc2c(c1)C(=O)N(Cc1ccccc1)C2=O | 93.1% |
| CCCCCCCCCC[N+](C)(C)N | 90.2% |
| Cc1ccc(NC(=O)Cc2ccc(/C=C/C(=O)c3ncc[nH]3)cc2)cc1 | 27.5% |
| O=C(Cc1ccc(-c2ccc(OCCN3CCOCC3)cc2)cn1)NCc1ccccc1 | -31.2% (active) |
| Cc1nn(C)c2ncnc(N/N=C/c3cccc(O)c3O)c12 | -1.19% (active) |
| COc1ccc2cc(-c3ccc(C(=O)NN)c(C)n3)ccc2c1 | 104% |
| CC(=O)c1cccc(Nc2ncnc3ccc(NC(=O)c4ccco4)cc23)c1 | 122% |
| COc1ccc(N2C(=O)CC(c3cc(OC)c(OC)c(OC)c3)C3C2=NC(=O)N3C)cc1 (stereo not given) | 107% |
| NS(=O)(=O)c1ccc(CCN=C=S)cc1 | -2.31% (active) |
| O=S(=O)(NCCNc1nccc(-c2c(-c3ccc(F)cc3)nc3sccn23)n1)c1ccc(F)cc1 | 117% |
| CCCCOC(=O)Oc1ccc(C(=O)Oc2ccc(OCC)cc2)cc1 | 109% |
| Cc1ccc2nc(SCn3nnc4ccccc4c3=O)[nH]c2c1 | 80.3% |
| Cc1ccc2c(-n3nc(C#N)c(C#N)c3N)cc(=O)[nH]c2c1 | 109% |

| Structure (SMILES) | growth |
| --- | --- |
| Cc1ccc(C=C2C(=O)NC(=O)NC2=O)cc1 | 101% |
| N#Cc1c(N)nc(NCCO)nc1-c1ccc(F)cc1 | 93.6% |
| CC1CCN(Cc2ccc(NC(=O)c3cc4ccc5cccnc5c4[nH]3)cc2)CC1 | 11.5% |
| C=CCO[C@H]1CO[C@H]2[C@@H]1OC[C@@H]2Oc1ccc(Nc2ccnc(Nc3ccc(O[C@H]4CO[C@H]5[C@@H]4OC[C@@H]5OCC=C)c(Cl)c3)n2)cc1Cl | -51.4% (active) |
| CCOc1ccc(Br)cc1/C=N\N=C\c1cc(Br)ccc1OCC | 73.2% |
| CC(C)CCOc1ccc(-c2n[nH]c(C(F)(F)F)c2-c2cncc(C#N)c2)c(O)c1 | 3.64% (active) |
| CCCC1C(C(=O)OCC)=C(N)Oc2cc(O)ccc21 (stereo not given) | 102% |
| Brc1ccc(-c2csc(Nc3ccccn3)n2)cc1 | 79.2% |
| CN(C)c1ccc(-n2nc3ccccc3n2)cc1 | 90.5% |
| O=C(Cc1csc2nc(-c3ccc(Cl)cc3)cn12)N/N=C/c1ccccc1O | -3.5% (active) |
| COC(=O)[C@]12CC[C@@H](C)[C@H](C)[C@@H]1C1=CC[C@@H]3[C@@]4(C)C=C(O)C(=O)C(C)=C4CC[C@@]3(C)[C@]1(C)CC2 | 4.09% (active) |
| CN(C)CCCNc1nc2ccccc2c2c(=O)c3cc(F)ccc3sc12 | -43.5% (active) |
| N#Cc1c(-c2ccccc2)nc(SCC(=O)N2CCOCC2)[nH]c1=O | 55.9% |
| CCCCCCCC(=O)SCC/C=C/[C@@H]1CC(=O)NCc2cccc(n2)C2=N[C@@](C)(CS2)C(=O)N[C@@H](C(C)C)C(=O)N1 | 24.7% |
| COc1ccc2c(c1)C/C(=C\c1cc(-c3cc(OC)c(OC)c(OC)c3)n[nH]1)C2=O | 79% |
| CCOP(=O)(O)OP(=O)(O)OCC | 94.1% |
| Cc1nc2cnc(N)c(C#Cc3cncc(C(=O)Nc4ccc(CN5CCN(C)CC5)c(C(F)(F)F)c4)c3)c2nc1C | -16.4% (active) |
| COc1cc(NC(=O)CCSc2nc3ccccc3c(=O)n2Cc2ccccc2)cc(OC)c1OC | 104% |
| Nc1ccc(Oc2c(F)c(F)c(Oc3ccc(N)cc3)c(F)c2F)cc1 | 76.9% |
| COc1cc(CNC(=O)CCCC/C=C/C(C)C)ccc1OCc1cn(-c2ccc(C(F)(F)F)cc2)nn1 | 85.3% |
